# In all, about 10,000 compounds went through this assay and about 25 (0.2%) were called active.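 The calls were made as follows: active = compound among top-ranked inhibitors of TNF-induced VCAM-1 adhesion protein staining, with the hit upheld by image or statistical review; inactive = the rest, including hits rejected on review.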 The sample as a whole holds a higher share of actives than the screen did.
# Assay: suppression of endothelial VCAM-1 upregulation – cell-based, plate reader, pooled HUVEC, TNFa stimulus (AID 454)
# Conditions: HUVEC TNFa-induced VCAM-1 surface immunofluorescence; hits give high values,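 compound tested at 5 µM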
row,SMILES,inhibition
1,CN1C(=O)C(CC(=O)N2CCN(C(c3ccccc3)c3ccccc3)CC2)N(C)C1=O (configuration not stated),inactive
2,COC(=O)c1[nH]c2cc(OC)ccc2c1NC(=O)CCN1CCCCC1,inactive
3,CS(=O)(=O)N1CCCC(C(=O)NCc2ccccc2Cl)C1 (configuration not stated),inactive
4,CCCCc1c(O)nc(N2CCN(Cc3ccccc3)CC2)[nH]c1=O,inactive
5,O=C(Nc1ccc2c(c1)OCCO2)C1CCCN1S(=O)(=O)c1cccc2cccnc12 (configuration not stated),inactive
6,COc1ccccc1NC(=O)CSc1nnc(-c2ccncc2)n1CC1CCCO1 (configuration not stated),inactive
7,CCc1nnc2c3cnn(-c4ccccc4)c3ncn12,inactive
8,O=C1c2ccccc2C(Nc2ccc(F)c(Cl)c2)N1Cc1ccco1 (configuration not stated),inactive
9,S=C(NCC1CCCO1)n1nnc2ccccc21 (configuration not stated),104% (active)
10,CCOC(=O)C1CCN(c2c(NC3CCCc4ccccc43)c(=O)c2=O)CC1 (configuration not stated),inactive
11,O=C(c1ccco1)N1CCN(c2cccc(Cl)c2)CC1,inactive
12,Clc1ccc(OCc2nnc(SCCN3CCCCC3)n2Cc2ccco2)cc1,82.9% (active)
13,COC(=O)c1ccc(CSc2nc3c(cnn3-c3ccc(F)cc3)c(=O)[nH]2)o1,inactive
14,CCC(C)(C(=O)NC1CCCCC1)N(Cc1ccco1)C(=O)c1cnccn1 (configuration not stated),inactive
15,O=C(Nc1ccc(-c2noc(-c3cccs3)n2)cc1)c1cccnc1,inactive
16,CCOc1cc2[nH]c(=S)n(CC3CCCO3)c(=O)c2cc1OCC (configuration not stated),inactive
17,COC(=O)C1=C(C)NC(=O)C1(NC(=O)c1cccnc1)C(F)(F)F (configuration not stated),inactive
18,CSc1ncc(Cl)c(C(=O)Nc2ccc(S(=O)(=O)N3CCOCC3)cc2)n1,inactive
19,CCOC(=O)N1CCN(S(=O)(=O)c2cc(Cl)ccc2Cl)CC1,inactive
20,Oc1ccc(Nc2nc(-c3ccc(O)cc3)cs2)cc1,106% (active)
21,CC1=C(C(N)=O)C(c2ccc(Cl)cc2Cl)n2ncnc2N1 (configuration not stated),inactive
22,CCOC(=O)c1ccc(N=c2sc(C(=O)OC)cc(=O)n2Cc2ccco2)cc1,95.5% (active)

row,SMILES,inhibition
1,O=c1nc(N2CCCC2)nc(Nc2ccccc2)[nH]1,inactive
2,CCCC(=O)Nc1cccc(NC(=O)CN2CCN(c3ccccc3OC)CC2)c1,inactive
3,Cc1cccn2c(=O)c3cc(C#N)c(=NC(=O)c4ccncc4)n(Cc4ccco4)c3nc12,inactive
4,Cc1cc(NC(=O)CSc2nnc(COc3cccc(C)c3C)n2Cc2ccco2)no1,inactive
5,COc1cccc(-c2nc(CS(=O)(=O)CC(=O)N3CCN(c4ccccn4)CC3)c(C)o2)c1,inactive
6,N/C(Cn1nnc(-c2ccccc2)n1)=N\O,inactive
7,Cn1c(=O)[nH]c(=O)c2[nH]c(CN3CCN(C(=O)c4ccco4)CC3)nc21,inactive
8,CCOC(=O)c1[nH]c(C)c(C(=O)Nc2ccc(C)c(Cl)c2)c1C,inactive
9,Cc1nnc(SCC(=O)N2c3ccccc3CC2C)s1 (configuration not stated),inactive
10,O=C(CN(Cc1ccc(F)cc1)C(=O)Cn1nnc2ccccc21)NCC1CCCO1 (configuration not stated),inactive
11,O=C1c2ccccc2C(Nc2ccc(-c3nc4ccccc4[nH]3)cc2)N1Cc1ccco1 (configuration not stated),inactive
12,Cc1ccc(SC(C)c2nc(-c3ccccc3)no2)cc1 (configuration not stated),inactive
13,O=C(CN(c1ccc(F)cc1)S(=O)(=O)c1ccc2c(c1)OCCO2)Nc1cccnc1,inactive
14,COC(=O)c1cc(=O)n(Cc2ccc3c(c2)OCO3)c(=Nc2ccccc2)s1,96% (active)
15,CCCCn1nnnc1SCC(=O)N1CCN(C(=O)c2ccco2)CC1,inactive
16,CC1=CCC2C(=O)N(c3nc(C)cc(C)n3)C(=O)C2C1 (configuration not stated),inactive
17,CC(=O)N1CCN(c2ccc(N=Cc3c(O)n(Cc4ccccc4)c(=O)[nH]c3=O)cc2)CC1,inactive
18,COc1ccccc1NC(=O)N1CCN(c2cccc(C(F)(F)F)c2)CC1,inactive
19,COc1ccc2nc(CC(C)(C)CC(=O)O)c[n+]([O-])c2c1,inactive
20,COc1cccc(Cn2c(Oc3ccccc3)nc3c2c(=O)n(C)c(=O)n3C)c1,inactive
21,CC(C)n1c(=NC(=O)c2ccco2)c(C#N)cc2c(=O)n3ccccc3cc21,78.8% (active)
22,OCCn1c(-c2ccc3c(c2)OCO3)csc1=Nc1ccccc1,inactive

row,SMILES,inhibition
1,CCOC(=O)c1nn(-c2sc(C(=O)OC)c(C)c2C(=O)OC)cc1O,inactive
2,COc1ccc(N2CCN(c3ncnc4c3cnn4-c3ccc(C)cc3C)CC2)cc1,inactive
3,COc1cc(CC(=O)Nc2ncc(C)s2)cc(OC)c1OC,inactive
4,CSc1ccc(Cn2nnc(C(=O)NCc3ccccc3)c2N)cc1,inactive
5,Cc1nc(-c2ccccc2)sc1C(N)=O,inactive
6,O=C1CC(N2CCOCC2)C(=O)N1c1ccccc1Cl (configuration not stated),inactive
7,Cc1cccc(NC(=O)c2cc(NC(=O)c3ccco3)ccc2N2CCCCC2)c1,inactive
8,Clc1ccc(C2=Nn3c(nnc3-c3n[nH]c4c3CCC4)SC2)cc1Cl,106% (active)
9,O=S(=O)(Nn1cnnc1)c1ccccc1Cl,inactive
10,Cc1cc(C)nc(SC2=CS(=O)(=O)c3ccccc32)n1,91% (active)
11,CCc1ccc2[nH]c(=O)c(C(c3nnnn3CC3CCCO3)N3CCCc4ccccc43)cc2c1 (configuration not stated),93.2% (active)
12,CCOC(=O)c1cnc(-n2nc(C)cc2C)nc1N1CC(C)OC(C)C1 (configuration not stated),inactive
13,COCCn1c(COc2ccc(Cl)cc2)nnc1SCC(N)=O,inactive
14,CC(=O)N1CCN(S(=O)(=O)c2cccc(C(=O)Nc3ccc4c(c3)CCC4)c2)CC1,inactive
15,CCCC1Cc2c(sc3ncnc(N)c23)CO1 (configuration not stated),inactive
16,Cc1cnc(C(=O)Nc2ccc(N3CCOCC3)cc2)cn1,inactive
17,CC(Oc1ccc(Cl)cc1Cl)c1nc(-c2ccc(NC(=O)c3cccnc3)cc2)no1 (configuration not stated),72% (active)
18,O=C(NCC1CCCO1)c1ccc(C(=O)NCC2CCCO2)cc1 (configuration not stated),inactive
19,CCOc1ccc2[nH]c(=O)c(C(c3nnnn3CC3CCCO3)N3CCc4ccccc4C3)cc2c1 (configuration not stated),inactive
20,Cc1cc(O)c(C2(C(F)(F)F)NCCNC2=O)cc1C (configuration not stated),inactive
21,Cc1ccc(O)c(-c2cc(C(=O)Nc3ccc(S(=O)(=O)N4CC(C)OC(C)C4)cc3)[nH]n2)c1 (configuration not stated),inactive
22,CCOc1ccccc1NC(=O)CCSc1nc2n[nH]c(C)c2c(=N)n1-c1ccccc1Cl,inactive

row,SMILES,inhibition
1,Nc1ncnc2nc(SCCN3CCCCC3)[nH]c12,inactive
2,CC(=O)Nc1nc(C)c(-c2csc(Nc3ccc(O)cc3)n2)s1,inactive
3,OC1(c2cccc(C(F)(F)F)c2)CCNCC1,inactive
4,CCCCNC(=O)OC(C)CNC(=O)Oc1cccc(C)c1 (configuration not stated),inactive
5,CCOc1ccc(NC(=O)CN2CCN(CC(=O)c3ccc(OCC)cc3)CC2)cc1,inactive
6,Cc1nnc(SC(=O)N2c3ccccc3Sc3ccccc32)s1,92.2% (active)
7,Nc1nc(N2CCCCC2)nc(N(c2ccccc2)c2ccccc2)n1,inactive
8,Cc1cc(C)n2nc[n+](C)c2n1,inactive
9,Cc1nc2sc3c(c2c(=O)o1)CCC3,inactive
10,Cn1c(-c2ccccc2)cc(=O)c2ccccc21,inactive
11,COc1ccc(OC)c(C2C(C(=O)Nc3cccnc3)=C(C)NC3=C2C(=O)CCC3)c1 (configuration not stated),inactive
12,Oc1c(C(c2ccccc2)N2CCc3ccccc3C2)sc2ncnn12 (configuration not stated),inactive
13,CCN1CCN(Cc2ccc(NC(=O)Nc3ccc(SC)cc3)cc2)CC1,inactive
14,Cn1c(=O)c2c(nc(SCC(=O)NCc3ccc4c(c3)OCO4)n2Cc2ccccc2)n(C)c1=O,inactive
15,CCC(=O)N(Cc1ccco1)c1nc(-c2cc(OC)ccc2OC)cs1,inactive
16,CC1CCN(C(=O)CN2C(=O)C(C)(C)Oc3ccc(C(=O)NC4CCCC4)cc32)CC1,inactive
17,CCN(CC(=O)Nc1ccc2c(c1)CCC2)Cc1nc2ccccc2c(=O)[nH]1,inactive
18,CCOCCn1c(CN2CCC(Cc3ccccc3)CC2)nc2c1c(=O)n(C)c(=O)n2C,inactive
19,O=C(CCSc1nccn1Cc1ccccc1)N1CCOCC1,inactive
20,CCOc1ccccc1N1CCN(c2nc3ccccc3nc2C(C#N)C(=O)OC)CC1 (configuration not stated),inactive
21,Cc1ccc(-c2cc(C(F)F)nc(N3CCC(C)CC3)n2)cc1,inactive
22,O=C(c1ccco1)N1CCN(c2c(-c3ccccc3)c3cc(Cl)ccc3[nH]c2=O)CC1,86.3% (active)

row,SMILES,inhibition
1,O=C(O)/C=C/c1ccc(O)c(O)c1,inactive
2,COc1ccc(-c2cc(C(F)(F)F)nc(SCCC(=O)N3CCOCC3)n2)cc1,inactive
3,Cc1ccc(-n2c(=O)[nH]c3c(C(N)=O)nc(CC(C)C)nc32)cc1,inactive
4,COc1ccc(-c2cc(C(=O)NCc3ccc(Cl)cc3)no2)cc1OC,inactive
5,COc1cccc(OCCn2ccnc2)c1,inactive
6,Cc1ccc2nc(C3CCN(CC(=O)N4CCCCCC4)CC3)[nH]c2c1,inactive
7,c1cc2c(cc1Nc1nc(-c3ccc4c(c3)OCO4)cs1)OCCO2,inactive
8,Cc1ccccc1Nc1nc(N)nc(CSCc2c(C)noc2C)n1,inactive
9,CCN(CC)CCOC(=O)c1c(C)oc2ccc(O)cc12,inactive
10,Nc1nc(SCc2ccc(Cl)cc2Cl)n[nH]1,inactive
11,C/C(=C\c1cc(C(=O)O)c(C)o1)CO,inactive
12,Cn1c(=O)cc(OCCCC(=O)N2CCCCC2)c2ccccc21,101% (active)
13,COc1cc(C2N=C(c3ccccc3)NO2)cc(Br)c1O (configuration not stated),inactive
14,C=C(Cl)COc1ccc2c(C)cc(=O)oc2c1,inactive
15,CCCCc1oc2ccccc2c1C(=O)c1cc(I)c(OCCN(CC)CC)c(I)c1,85.9% (active)
16,O=C(NCCC1=CCCCC1)c1cc2c(s1)CS(=O)(=O)C2,inactive
17,O=C(Cn1cc2c(n1)CCCCC2)N1CCc2ccccc21,inactive
18,CCOC(=O)C(C(C)=O)c1nc(C)nc2c1nnn2Cc1ccccc1Cl (configuration not stated),inactive
19,CN(C)/C=C(\C#N)c1nc2ccccc2[nH]1,inactive

# Reference: PubChem BioAssay AID454 (Sanford-Burnham Center for Chemical Genomics, 2006)
